Holding throughout (test): DAPPL (digital affinity profiling via proximity ligation, sequencing); 10 mM Tris-HCl pH 7.5, 50 mM NaCl, 1 mM DTT, 4% glycerol, room temperature, 30 min; GST-TFs on glutathione beads, 16-mer random dsDNA library, 0.1% formaldehyde crosslink after washing; high values mean tight binding
The target in assay [1] is T1, FEV (Homo sapiens, UniProt Q99581 1-238).
T1 sequence: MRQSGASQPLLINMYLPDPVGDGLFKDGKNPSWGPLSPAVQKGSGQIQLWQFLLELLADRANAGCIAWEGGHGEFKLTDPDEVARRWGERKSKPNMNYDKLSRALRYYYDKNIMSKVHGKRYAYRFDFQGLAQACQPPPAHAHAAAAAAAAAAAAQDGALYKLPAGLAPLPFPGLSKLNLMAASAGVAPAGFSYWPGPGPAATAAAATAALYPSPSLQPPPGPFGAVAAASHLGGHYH
The note with it: protein: recombinant; tags: N-terminal GST; dsDNA, one strand shown. In a few lines:
(§1)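 In yeast, human transcription factors were expressed with a GST fusion, then pulled down on glutathione beads and given DNA barcodes. Pooled with a tag-only sample, they were exposed to 200 nmole of a 16-mer random double-stranded DNA library (Tris/NaCl/DTT/glycerol buffer, room temperature, 30 min), washed, crosslinked with 0.1% formaldehyde, proximity-ligated using BsaI/T4 ligase for 1 h at 37 °C, PCR-amplified and read on an Illumina NextSeq500. Each hexamer's frequency of reads for a factor, divided by the matching frequency for the tag-only sample, gives the binding signal.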

Assay [2] concerns the target ETV5 (Homo sapiens, UniProt P41161 1-510). Particulars: protein: recombinant; tags: N-terminal GST; dsDNA, one strand shown. In a few lines: as §1
In assay [3] the target is HSF1 (Homo sapiens, UniProt Q00613 1-529). The note with it: protein: recombinant; tags: N-terminal GST; chain copies: 3; dsDNA, one strand shown. In a few lines:
as §1

Assay [4] addresses T2, SPIC (Homo sapiens, UniProt Q8N5J4 1-248).
T2 sequence: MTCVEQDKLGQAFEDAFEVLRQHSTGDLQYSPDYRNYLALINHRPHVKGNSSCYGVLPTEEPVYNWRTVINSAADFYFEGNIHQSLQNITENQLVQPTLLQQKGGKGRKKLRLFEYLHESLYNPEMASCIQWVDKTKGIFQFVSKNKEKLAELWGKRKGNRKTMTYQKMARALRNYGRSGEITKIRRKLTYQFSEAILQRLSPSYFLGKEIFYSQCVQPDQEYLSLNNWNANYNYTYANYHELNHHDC
The note with it: protein: recombinant; tags: N-terminal GST; dsDNA, one strand shown. The method, boiled down: as §1

Assay [5] has as its target ELF4 (Homo sapiens, UniProt Q99607 1-663). Particulars: protein: recombinant; tags: N-terminal GST; dsDNA, one strand shown. In a few lines:
as §1

Assay [6] addresses T3, ELK4 (Homo sapiens, UniProt P28324-2 1-405).
T3 sequence: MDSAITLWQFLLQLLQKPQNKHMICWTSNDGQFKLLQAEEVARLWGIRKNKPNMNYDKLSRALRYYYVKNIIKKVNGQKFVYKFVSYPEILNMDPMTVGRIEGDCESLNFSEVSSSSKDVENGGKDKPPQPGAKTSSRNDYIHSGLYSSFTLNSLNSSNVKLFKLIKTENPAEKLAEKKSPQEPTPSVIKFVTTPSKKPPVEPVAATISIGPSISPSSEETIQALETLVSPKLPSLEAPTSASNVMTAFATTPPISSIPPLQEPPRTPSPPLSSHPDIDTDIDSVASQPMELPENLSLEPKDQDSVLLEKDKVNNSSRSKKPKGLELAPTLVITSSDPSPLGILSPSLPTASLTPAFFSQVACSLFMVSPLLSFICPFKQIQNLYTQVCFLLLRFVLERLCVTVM
The note with it: protein: recombinant; tags: N-terminal GST; dsDNA, one strand shown. In a few lines: as §1

Assay [7] concerns the target T4, ETV2 (Homo sapiens, UniProt O00321 1-342).
T4 sequence: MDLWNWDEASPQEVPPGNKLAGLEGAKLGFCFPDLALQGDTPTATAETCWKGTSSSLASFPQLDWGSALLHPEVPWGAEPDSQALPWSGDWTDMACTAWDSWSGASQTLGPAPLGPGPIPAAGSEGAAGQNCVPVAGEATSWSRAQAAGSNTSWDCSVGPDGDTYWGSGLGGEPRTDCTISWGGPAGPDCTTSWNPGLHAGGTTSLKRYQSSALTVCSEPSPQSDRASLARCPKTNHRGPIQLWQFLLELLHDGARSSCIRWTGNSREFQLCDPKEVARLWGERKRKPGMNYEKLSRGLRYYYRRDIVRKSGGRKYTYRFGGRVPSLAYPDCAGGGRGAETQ
Particulars: protein: recombinant; tags: N-terminal GST; dsDNA, one strand shown. The method, boiled down:
as §1

The target in assay [8] is T5, ELF3 (Homo sapiens, UniProt P78545 1-371).
T5 sequence: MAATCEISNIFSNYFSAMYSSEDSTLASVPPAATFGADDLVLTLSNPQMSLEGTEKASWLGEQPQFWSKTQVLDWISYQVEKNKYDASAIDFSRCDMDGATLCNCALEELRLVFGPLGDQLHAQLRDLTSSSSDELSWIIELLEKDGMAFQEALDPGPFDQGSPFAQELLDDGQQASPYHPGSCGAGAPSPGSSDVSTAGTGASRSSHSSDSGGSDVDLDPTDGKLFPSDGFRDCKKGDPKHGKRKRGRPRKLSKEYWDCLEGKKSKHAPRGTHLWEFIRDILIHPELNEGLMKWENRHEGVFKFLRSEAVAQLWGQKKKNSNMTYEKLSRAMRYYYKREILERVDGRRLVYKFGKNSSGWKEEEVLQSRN
Particulars: protein: recombinant; tags: N-terminal GST; dsDNA, one strand shown. The method, boiled down:
as §1

The target in assay [9] is CRX (Homo sapiens, UniProt O43186 1-299). The note with it: protein: recombinant; tags: N-terminal GST; dsDNA, one strand shown. The method, boiled down: as §1
CRX, sequence (O43186 whole entry): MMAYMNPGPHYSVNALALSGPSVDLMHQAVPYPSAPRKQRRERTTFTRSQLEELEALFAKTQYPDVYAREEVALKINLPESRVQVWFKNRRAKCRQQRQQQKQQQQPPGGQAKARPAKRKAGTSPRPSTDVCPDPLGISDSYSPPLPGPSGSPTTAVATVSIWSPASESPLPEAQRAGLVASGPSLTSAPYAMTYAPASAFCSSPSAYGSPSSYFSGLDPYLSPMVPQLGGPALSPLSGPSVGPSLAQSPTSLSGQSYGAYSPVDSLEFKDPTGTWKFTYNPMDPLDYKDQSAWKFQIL
For assay [10], the target named is ETV1 (Homo sapiens, UniProt P50549 1-477). The note with it: protein: recombinant; tags: N-terminal GST; dsDNA, one strand shown. In a few lines:
as §1

In assay [11] the target is T6, ERF (Homo sapiens, UniProt P50548 1-548).
T6 sequence: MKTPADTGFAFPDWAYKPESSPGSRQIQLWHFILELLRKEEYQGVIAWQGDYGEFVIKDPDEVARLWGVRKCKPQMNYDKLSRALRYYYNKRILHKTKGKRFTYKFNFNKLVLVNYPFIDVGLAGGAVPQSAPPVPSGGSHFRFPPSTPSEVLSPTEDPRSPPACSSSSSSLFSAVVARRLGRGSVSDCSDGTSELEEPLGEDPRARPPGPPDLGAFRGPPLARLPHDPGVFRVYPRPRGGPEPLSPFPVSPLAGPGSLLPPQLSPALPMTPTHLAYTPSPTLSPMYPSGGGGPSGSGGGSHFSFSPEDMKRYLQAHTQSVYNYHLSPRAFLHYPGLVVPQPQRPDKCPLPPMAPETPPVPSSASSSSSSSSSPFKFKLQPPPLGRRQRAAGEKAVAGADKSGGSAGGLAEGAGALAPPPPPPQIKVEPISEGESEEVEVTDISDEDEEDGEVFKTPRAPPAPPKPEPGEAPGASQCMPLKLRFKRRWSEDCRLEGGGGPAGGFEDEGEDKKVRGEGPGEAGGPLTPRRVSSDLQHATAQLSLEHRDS
The note with it: protein: recombinant; tags: N-terminal GST; dsDNA, one strand shown. In a few lines:
as §1

Assay [12] concerns the target T7, ETV3L (Homo sapiens, UniProt Q6ZN32 1-361).
T7 sequence: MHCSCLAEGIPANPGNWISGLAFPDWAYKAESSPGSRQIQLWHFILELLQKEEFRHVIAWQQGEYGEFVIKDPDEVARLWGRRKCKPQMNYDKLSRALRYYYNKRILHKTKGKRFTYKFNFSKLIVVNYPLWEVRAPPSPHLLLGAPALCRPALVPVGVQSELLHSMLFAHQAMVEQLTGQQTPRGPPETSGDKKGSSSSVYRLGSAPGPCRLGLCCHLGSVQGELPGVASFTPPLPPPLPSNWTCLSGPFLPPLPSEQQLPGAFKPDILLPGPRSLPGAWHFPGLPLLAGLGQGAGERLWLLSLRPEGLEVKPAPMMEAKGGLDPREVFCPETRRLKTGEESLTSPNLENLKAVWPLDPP
Particulars: protein: recombinant; tags: N-terminal GST; dsDNA, one strand shown. The method, boiled down: as §1

In assay [13] the target is T8, ETS2 (Homo sapiens, UniProt P15036 1-469).
T8 sequence: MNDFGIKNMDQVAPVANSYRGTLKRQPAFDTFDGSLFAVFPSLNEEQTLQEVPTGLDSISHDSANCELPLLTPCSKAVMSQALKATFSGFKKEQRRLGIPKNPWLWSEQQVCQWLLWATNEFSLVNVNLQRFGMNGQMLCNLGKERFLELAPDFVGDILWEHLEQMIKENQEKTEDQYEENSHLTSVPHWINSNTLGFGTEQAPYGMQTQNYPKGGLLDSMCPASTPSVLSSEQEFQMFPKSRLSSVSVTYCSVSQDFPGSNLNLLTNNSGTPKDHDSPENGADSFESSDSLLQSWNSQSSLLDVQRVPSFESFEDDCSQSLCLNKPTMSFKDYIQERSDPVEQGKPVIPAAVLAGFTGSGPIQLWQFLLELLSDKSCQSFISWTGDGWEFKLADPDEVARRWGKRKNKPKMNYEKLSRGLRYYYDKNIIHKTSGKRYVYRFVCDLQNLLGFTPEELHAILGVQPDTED
The note with it: protein: recombinant; tags: N-terminal GST; dsDNA, one strand shown. In a few lines: as §1

Assay [14] addresses T9, SPDEF (Homo sapiens, UniProt O95238 1-335).
T9 sequence: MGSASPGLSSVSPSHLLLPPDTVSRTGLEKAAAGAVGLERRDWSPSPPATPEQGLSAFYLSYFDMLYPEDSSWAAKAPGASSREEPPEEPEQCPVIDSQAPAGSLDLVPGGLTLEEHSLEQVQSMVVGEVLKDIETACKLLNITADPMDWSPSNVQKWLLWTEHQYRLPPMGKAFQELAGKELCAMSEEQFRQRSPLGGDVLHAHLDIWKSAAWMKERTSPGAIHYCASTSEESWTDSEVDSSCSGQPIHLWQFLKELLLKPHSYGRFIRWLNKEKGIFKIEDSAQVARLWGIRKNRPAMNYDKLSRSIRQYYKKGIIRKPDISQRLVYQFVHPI
Particulars: protein: recombinant; tags: N-terminal GST; dsDNA, one strand shown. The method, boiled down: as §1

For assay [15], the target named is T10, ETV7 (Homo sapiens, UniProt Q9Y603 1-341).
T10 sequence: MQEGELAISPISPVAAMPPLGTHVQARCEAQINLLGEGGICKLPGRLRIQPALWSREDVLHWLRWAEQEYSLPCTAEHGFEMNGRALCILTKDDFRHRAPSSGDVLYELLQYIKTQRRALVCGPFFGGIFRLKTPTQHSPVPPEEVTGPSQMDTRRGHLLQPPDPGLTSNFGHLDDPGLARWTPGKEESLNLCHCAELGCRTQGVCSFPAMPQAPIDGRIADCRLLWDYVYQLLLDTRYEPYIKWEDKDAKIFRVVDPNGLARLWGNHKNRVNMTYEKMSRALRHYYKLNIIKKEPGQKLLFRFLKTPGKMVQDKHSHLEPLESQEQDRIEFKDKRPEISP
Particulars: protein: recombinant; tags: N-terminal GST; dsDNA, one strand shown. The method, boiled down:
as §1

Assay [16] has as its target T11, ELF5 (Homo sapiens, UniProt Q9UKW6-2 1-255).
T11 sequence: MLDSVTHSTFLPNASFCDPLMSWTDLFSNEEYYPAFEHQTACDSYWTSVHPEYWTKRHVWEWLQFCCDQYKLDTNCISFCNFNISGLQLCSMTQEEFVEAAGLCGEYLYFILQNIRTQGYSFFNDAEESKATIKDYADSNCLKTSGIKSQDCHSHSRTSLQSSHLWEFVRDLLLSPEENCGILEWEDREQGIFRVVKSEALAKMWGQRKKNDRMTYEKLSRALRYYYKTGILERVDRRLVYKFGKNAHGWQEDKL
The note with it: protein: recombinant; tags: N-terminal GST; dsDNA, one strand shown. The method, boiled down: as §1

In assay [17] the target is T12, ETV3 (Homo sapiens, UniProt P41162-2 1-143).
T12 sequence: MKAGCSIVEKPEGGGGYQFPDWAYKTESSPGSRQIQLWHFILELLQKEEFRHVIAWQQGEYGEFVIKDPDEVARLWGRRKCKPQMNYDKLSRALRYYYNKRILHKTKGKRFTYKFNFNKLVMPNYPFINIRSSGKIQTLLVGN
Particulars: protein: recombinant; tags: N-terminal GST; dsDNA, one strand shown. The method, boiled down:
as §1

For assay [18], the target named is ETV6 (Homo sapiens, UniProt P41212 1-452). The note with it: protein: recombinant; tags: N-terminal GST; dsDNA, one strand shown. In a few lines: as §1
ETV6, sequence (P41212 whole entry): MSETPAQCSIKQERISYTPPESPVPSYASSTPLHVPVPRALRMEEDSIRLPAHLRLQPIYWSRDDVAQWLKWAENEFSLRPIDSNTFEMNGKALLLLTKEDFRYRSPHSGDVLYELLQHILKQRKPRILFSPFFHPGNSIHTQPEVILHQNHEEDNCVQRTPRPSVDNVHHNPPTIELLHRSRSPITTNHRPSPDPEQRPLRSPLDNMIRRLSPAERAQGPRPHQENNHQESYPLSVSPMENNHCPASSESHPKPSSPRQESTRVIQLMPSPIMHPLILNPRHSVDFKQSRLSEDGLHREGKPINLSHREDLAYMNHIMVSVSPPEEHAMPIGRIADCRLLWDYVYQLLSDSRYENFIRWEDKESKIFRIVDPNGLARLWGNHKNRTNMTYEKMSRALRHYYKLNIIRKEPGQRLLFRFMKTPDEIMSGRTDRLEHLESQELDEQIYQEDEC

HSF1, sequence (Q00613 whole entry): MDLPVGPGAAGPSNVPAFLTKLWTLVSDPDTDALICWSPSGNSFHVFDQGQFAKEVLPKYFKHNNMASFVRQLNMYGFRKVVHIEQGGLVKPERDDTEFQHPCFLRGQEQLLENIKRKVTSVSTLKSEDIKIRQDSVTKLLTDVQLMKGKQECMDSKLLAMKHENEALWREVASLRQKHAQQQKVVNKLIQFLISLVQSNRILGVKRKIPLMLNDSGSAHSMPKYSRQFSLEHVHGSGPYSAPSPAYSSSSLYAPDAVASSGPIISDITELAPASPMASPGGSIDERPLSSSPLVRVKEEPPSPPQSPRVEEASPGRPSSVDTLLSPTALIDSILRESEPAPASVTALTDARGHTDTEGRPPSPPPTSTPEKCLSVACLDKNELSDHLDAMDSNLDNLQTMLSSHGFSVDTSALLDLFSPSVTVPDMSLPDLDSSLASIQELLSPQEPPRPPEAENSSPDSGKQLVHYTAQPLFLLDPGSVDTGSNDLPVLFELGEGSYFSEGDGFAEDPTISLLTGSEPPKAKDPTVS
ELF4, sequence (Q99607 whole entry): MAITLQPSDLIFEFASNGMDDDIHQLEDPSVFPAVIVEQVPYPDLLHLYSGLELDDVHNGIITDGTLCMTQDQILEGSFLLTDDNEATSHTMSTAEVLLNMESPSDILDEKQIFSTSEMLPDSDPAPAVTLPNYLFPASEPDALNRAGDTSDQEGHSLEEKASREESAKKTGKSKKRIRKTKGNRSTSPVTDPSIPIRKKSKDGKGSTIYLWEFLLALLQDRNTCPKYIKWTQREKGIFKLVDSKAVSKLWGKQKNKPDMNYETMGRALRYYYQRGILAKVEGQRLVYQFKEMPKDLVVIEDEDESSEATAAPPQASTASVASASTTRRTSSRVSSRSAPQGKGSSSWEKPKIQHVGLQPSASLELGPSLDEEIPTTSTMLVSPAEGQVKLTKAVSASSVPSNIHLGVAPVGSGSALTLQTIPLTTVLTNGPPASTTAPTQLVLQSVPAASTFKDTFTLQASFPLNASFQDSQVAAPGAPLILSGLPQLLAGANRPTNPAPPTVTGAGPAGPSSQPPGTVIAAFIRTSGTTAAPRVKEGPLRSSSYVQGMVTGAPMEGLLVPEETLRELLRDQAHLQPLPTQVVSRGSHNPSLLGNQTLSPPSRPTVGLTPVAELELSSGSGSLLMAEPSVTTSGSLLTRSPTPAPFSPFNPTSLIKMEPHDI
ETV5, sequence (P41161 whole entry): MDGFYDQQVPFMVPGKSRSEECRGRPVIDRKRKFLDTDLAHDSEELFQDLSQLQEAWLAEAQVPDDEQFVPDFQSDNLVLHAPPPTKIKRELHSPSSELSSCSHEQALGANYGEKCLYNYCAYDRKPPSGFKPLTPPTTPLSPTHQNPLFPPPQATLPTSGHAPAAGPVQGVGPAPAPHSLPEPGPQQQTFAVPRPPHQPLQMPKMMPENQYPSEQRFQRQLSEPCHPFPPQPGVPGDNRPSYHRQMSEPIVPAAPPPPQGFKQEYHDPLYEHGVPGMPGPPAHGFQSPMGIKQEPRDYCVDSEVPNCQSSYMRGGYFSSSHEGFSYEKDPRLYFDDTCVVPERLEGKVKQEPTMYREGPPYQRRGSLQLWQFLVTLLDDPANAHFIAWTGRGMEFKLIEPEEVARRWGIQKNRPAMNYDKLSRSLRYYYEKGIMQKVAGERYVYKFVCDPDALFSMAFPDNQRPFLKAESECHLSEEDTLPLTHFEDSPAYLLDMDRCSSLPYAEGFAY
ETV1, sequence (P50549 whole entry): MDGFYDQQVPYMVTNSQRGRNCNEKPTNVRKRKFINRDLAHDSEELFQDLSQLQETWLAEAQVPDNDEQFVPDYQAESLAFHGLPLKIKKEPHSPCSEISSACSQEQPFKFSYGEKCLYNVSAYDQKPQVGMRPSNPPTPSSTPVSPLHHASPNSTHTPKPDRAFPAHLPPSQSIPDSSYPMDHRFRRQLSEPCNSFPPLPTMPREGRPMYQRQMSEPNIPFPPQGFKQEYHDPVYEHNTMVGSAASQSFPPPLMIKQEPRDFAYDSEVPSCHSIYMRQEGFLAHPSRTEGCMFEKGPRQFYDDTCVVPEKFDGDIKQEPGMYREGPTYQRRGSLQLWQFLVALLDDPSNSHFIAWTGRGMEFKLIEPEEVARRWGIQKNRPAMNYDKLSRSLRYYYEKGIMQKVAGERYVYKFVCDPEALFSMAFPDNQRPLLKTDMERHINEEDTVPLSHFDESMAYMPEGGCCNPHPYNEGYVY

In the case of TTCGAC, the binding signal in assay [1] was 1.5 fold enrichment (6-mer frequency, TF over GST control); in assay [2], 1.46 fold enrichment (6-mer frequency, TF over GST control); in assay [3], 1.75 fold enrichment (6-mer frequency, TF over GST control); in assay [4] it was 1.35 fold enrichment (6-mer frequency, TF over GST control); in assay [5], 1.63 fold enrichment (6-mer frequency, TF over GST control); in assay [6] it was 1.43 fold enrichment (6-mer frequency, TF over GST control). In addition, the binding signal was 1.35 fold enrichment (6-mer frequency, TF over GST control) in [7]; 1.46 fold enrichment (6-mer frequency, TF over GST control) in assay [8]; 1.44 fold enrichment (6-mer frequency, TF over GST control) in [9]; 1.44 fold enrichment (6-mer frequency, TF over GST control) in [10]; 1.43 fold enrichment (6-mer frequency, TF over GST control) in [11]; 1.39 fold enrichment (6-mer frequency, TF over GST control) in assay [12]. In addition, the binding signal in assay [13] was 1.42 fold enrichment (6-mer frequency, TF over GST control); in [14], 1.36 fold enrichment (6-mer frequency, TF over GST control); in assay [15] it was 1.37 fold enrichment (6-mer frequency, TF over GST control); in assay [16] it was 1.36 fold enrichment (6-mer frequency, TF over GST control); in assay [17] it was 1.45 fold enrichment (6-mer frequency, TF over GST control); in assay [18], 1.3 fold enrichment (6-mer frequency, TF over GST control).

The values are drawn from publication PMC7862700, “An all-to-all approach to the identification of sequence-specific readers for epigenetic DNA modifications on cytosine”.
